The values below come from PubChem BioAssay (NCATS).

Test [1] can be described thus: qHTS for Inhibitors of Plasmodium falciparum (DD2) proliferation (AID 504314). Also: potency is read from the fitted curve at half-maximal effect. Summed up:
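Normalization used 0.29 uM artemisinin as full inhibition and DMSO as baseline. Parasitized erythrocytes were exposed to compounds for 72 h (37C, 5% CO2), then lysed with saponin/Triton buffer containing SYBR Green I.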

Test [2] can be described thus: qHTS for Inhibitors of Plasmodium falciparum (GB4) proliferation (AID 504315). Also: nearly all actives have a fitted effect of over 50% in size. Also: potency is read from the fitted curve at half-maximal effect. The method in brief: (§1)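 Parasite growth measured as SYBR Green DNA fluorescence (ex 485, em 535 nm) after overnight lysis following 72 h culture at 37 °C, 0.3% parasitemia, 2.5% hematocrit. Values normalized against DMSO and 0.29 uM artemisinin controls, with plate-stack correction.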
Test [3] in a line: qHTS for Inhibitors of Plasmodium falciparum (7G8) proliferation (AID 504316). Also: nearly all actives have a fitted effect of over 65% in size. Also: potency is read from the fitted curve at half-maximal effect. The method in brief:
as §1

Test [4] is described as follows: qHTS for Inhibitors of Plasmodium falciparum (CP250) proliferation (AID 504320).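 Also: plate controls were DMSO vehicle for no effect and 0.29 µM artemisinin control for full effect.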 Summed up:
as §1

Test [5] in a line: qHTS for Inhibitors of Plasmodium falciparum (HB3) proliferation (AID 504318).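 Also: 0% = DMSO vehicle and -100% = artemisinin control; nearly all actives have a fitted effect of over 60% in size.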 The method in brief:
as §1

Test [6] has as its target Cytochrome P450 2C9 (Homo sapiens) (UniProt P11712). The test is described as follows: qHTS Assay for Inhibitors and Substrates of Cytochrome P450 2C9 (AID 883). Also: % is scaled to controls: 0 for no effect and ±100 for the full control effect; nearly all actives have a fitted effect of over 60% in size. Summed up: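 A luminogenic readout tracked human CYP2C9 (10nM) converting deoxyluciferin (100uM, at KM) in 25mM KPO4 during 60 min at 37C with regenerated NADPH. Values normalized to 57uM sulphaphenazole as complete inhibition.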
For orientation: In qHTS, concentration-response curves come from the screen itself.

In test [7] the target is Cytochrome P450 3A4 (Homo sapiens) (UniProt P08684). The test is described as follows: qHTS Assay for Activators of Cytochrome P450 3A4 (AID 885). Also: nearly all actives have a fitted effect of over 65% in size. Summed up:
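Using 20nM recombinant human CYP3A4 in potassium phosphate (200mM), substrate Luciferin-PPXE at 25uM, luminescent luciferin detection followed a 60-min RT NADPH reaction; data scaled to 57 uM ketoconazole.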

Unmarked numbers belong to inactive results. Results filed as inconclusive are left out. Active and inactive are the calls of the source. Calls follow the shape of the dose curve; as a rule, active = well fitted curve in the direction sought with a large enough effect; inconclusive = small, poorly fitted or top-dose-only effect, or another doubt; inactive = no such curve, though single readings can be large; an effect the other way counts as inactive or inconclusive.

Cytochrome P450 3A4 (Homo sapiens), sequence (P08684 whole entry, looked up): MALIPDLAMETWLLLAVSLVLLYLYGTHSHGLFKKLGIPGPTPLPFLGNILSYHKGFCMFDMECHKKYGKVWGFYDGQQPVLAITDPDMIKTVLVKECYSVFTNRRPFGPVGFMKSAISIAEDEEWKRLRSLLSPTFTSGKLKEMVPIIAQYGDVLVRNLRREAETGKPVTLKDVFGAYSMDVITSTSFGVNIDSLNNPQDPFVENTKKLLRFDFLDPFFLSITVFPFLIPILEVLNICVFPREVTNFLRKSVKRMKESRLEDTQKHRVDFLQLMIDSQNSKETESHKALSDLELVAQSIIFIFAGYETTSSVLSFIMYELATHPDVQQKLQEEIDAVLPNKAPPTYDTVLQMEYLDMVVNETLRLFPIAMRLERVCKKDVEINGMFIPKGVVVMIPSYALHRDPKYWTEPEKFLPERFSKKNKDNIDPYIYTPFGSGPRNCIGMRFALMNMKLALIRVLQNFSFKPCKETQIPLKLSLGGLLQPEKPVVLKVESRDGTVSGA
Cytochrome P450 2C9 (Homo sapiens), sequence (P11712 whole entry, looked up): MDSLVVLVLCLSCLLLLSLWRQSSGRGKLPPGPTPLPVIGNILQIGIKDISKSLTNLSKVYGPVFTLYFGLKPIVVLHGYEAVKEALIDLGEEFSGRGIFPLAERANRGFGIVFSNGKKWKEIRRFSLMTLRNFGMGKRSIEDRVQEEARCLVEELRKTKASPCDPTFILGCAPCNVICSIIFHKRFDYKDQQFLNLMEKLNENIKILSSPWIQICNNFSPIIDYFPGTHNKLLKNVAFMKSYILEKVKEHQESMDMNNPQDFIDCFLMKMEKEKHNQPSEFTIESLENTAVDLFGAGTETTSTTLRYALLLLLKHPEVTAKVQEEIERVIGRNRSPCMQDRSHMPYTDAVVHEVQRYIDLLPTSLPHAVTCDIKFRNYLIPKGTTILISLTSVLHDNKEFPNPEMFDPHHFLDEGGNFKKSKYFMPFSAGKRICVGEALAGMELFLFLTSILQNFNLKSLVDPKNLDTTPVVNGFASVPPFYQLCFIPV

On to `CCCC[C@]12Cc3cc(OC)c(OC)cc3[C@H](O1)C1=C(O2)C(=O)c2ccccc2C1=O`, for which the Potency is 3 µM (active) in test [1], 1.69 µM (active) in test [2] and 1.51 µM (active) in test [3]. In addition, the Potency result in test [4] is “inactive”.

Consider `COC(=O)N[C@@H](c1ccccc1)[C@]1(C(=O)OC)CCCC1=O`, for which the Potency entry in test [1], in test [2], in test [3], in test [5] and in test [4] was “inactive” in each case.

With `CC(=O)C1=C(C)N(Cc2ccccc2)C(=O)N[C@H]1c1ccco1`, the Potency entry in test [1], in test [2], in test [3] and in test [4] was “inactive” in each case.

With `COCC(=O)N1CCc2nc(COc3ccccc3)c3c(c2C1)CO[C@@H](C)C3`, the Potency entry in test [1], in test [2], in test [3], in test [5] and in test [4] was “inactive” throughout.

Take `CCCCC1=CC2=CC(=O)C(C)(OC(=O)CC)C(=O)C2=CN1Cc1ccccc1` (stereo not drawn): the Potency entry in test [1], in test [2], in test [3], in test [5] and in test [4] was “inactive” throughout.

As for `CCN1C(=O)N[C@H](c2ccc(Br)cc2)C(C(=O)OC)=C1C`, the Potency entry in test [1], in test [2], in test [3], in test [5] and in test [4] was “inactive” throughout.

Consider `COC(=O)CCCC1=CC2=CC(=O)C(C)(OC(=O)c3cccs3)C(=O)C2=CN1CC1CC1` (stereo not drawn), for which the Potency result in test [1], in test [2], in test [3] and in test [4] was “inactive” throughout.

For the compound `CCN1C(=O)N[C@@H](c2cccs2)C(C(C)=O)=C1C`, the Potency entry in test [1], in test [2], in test [3] and in test [4] was “inactive” in each case.

Turning to `CC1(OC(=O)C2CCCC2)C(=O)C=C2C=C(c3ccsc3)N(c3ccc(CO)cc3)C=C2C1=O` (stereo not drawn), the Potency entry in test [1], in test [2], in test [3], in test [5] and in test [4] was “inactive” throughout.

For `CCN(CC)CCCN1C=C2C(=O)C(C)(OC(=O)CCc3ccccc3)C(=O)C=C2C=C1c1ccc(C#N)cc1` (stereo not drawn), the Potency entry in test [1], in test [2], in test [3], in test [5] and in test [4] was “inactive” each time.

Take `C=CCN1C=C2C(=O)C(C)(OC(=O)c3cnc4ccccc4n3)C(=O)C=C2C=C1/C=C/COC` (stereo not drawn): the Potency entry in test [1], in test [2], in test [3], in test [5] and in test [4] was “inactive” in each case.

In the case of `CCCCC1=CC2=CC(=O)C(C)(OC(=O)CC)C(=O)C2=CN1CCc1c[nH]c2ccccc12` (stereo not drawn), the Potency result in test [1], in test [2], in test [3], in test [5] and in test [4] was “inactive” each time.

As for `O=C(NS(=O)(=O)c1ccc(F)cc1)O[C@@H]1C(=O)c2cc(Br)ccc2O[C@H]1c1ccc2c(c1)OCO2`, the Potency entry in test [1], in test [2], in test [3] and in test [4] was “inactive” each time.

As for `CCN1C(=O)N[C@@H](c2cccs2)C(C(=O)OC)=C1C`, the Potency entry in test [1], in test [2], in test [3] and in test [4] was “inactive” in each case.

As to `CC#CCN1c2ccccc2[C@]23C[C@@H](C(=O)OC)N(C(C)=O)C2=NC(C(=O)OC)=C(C(=O)OC)[C@H]13`, the Potency entry in test [1], in test [2], in test [3] and in test [4] was “inactive” throughout.

As to `CCCCc1nc2c(c3c1C[C@H](C)OC3)CN(C(=O)Cc1cccc(OC)c1)CC2`, the Potency result in test [1], in test [2], in test [5] and in test [4] was “inactive” in each case.

In the case of `CCCCc1nc2c(c3c1C[C@H](C)OC3)CN(S(=O)(=O)c1ccc(Cl)c3nonc13)CC2`, the Potency result in test [1], in test [2], in test [3] and in test [4] was “inactive” each time.

Consider `COC(=O)CCC(=O)OC1(C)C(=O)C2=CN(C(CO)CO)C(c3ccc(OC)cc3)=CC2=C(Br)C1=O` (stereo not drawn), for which the Potency result in test [1], in test [2], in test [3] and in test [4] was “inactive” in each case.

As for `COC(=O)C1=C(C(=O)OC)[C@@H]2N(C)c3ccc(OC)cc3[C@@]23C[C@@H](C(=O)OC)N(S(=O)(=O)c2ccc4c(c2)OCCN4C)C3=N1`, the Potency result in test [1], in test [2], in test [3] and in test [4] was “inactive” each time.

As for `COC(=O)N1CCc2cc(OC)c(OC)cc2C1Cc1ccc(OC)cc1` (stereo not drawn), the Potency entry in test [6], in test [1], in test [2], in test [3] and in test [4] was “inactive” each time. The activity change, positive = activation in test [7] was -32.2% [at 11.4 µM].

On to `CC#CCN1c2ccccc2[C@]23C[C@@H](C(=O)OC)N(C(=O)CC(C)C)C2=NC(C(=O)OC)=C(C(=O)OC)[C@H]13`, for which the Potency entry in test [1], in test [2], in test [3] and in test [4] was “inactive” in each case.

As for `C[C@H]1Cc2c(-c3ccccc3)nc3c(c2CO1)CN(C(=O)c1cc(I)ccc1F)CC3`, the Potency entry in test [1], in test [2], in test [5] and in test [4] was “inactive” in each case.

As to `COC(=O)[C@@]1(C=C2c3ccc(F)cc3[C@@H](OC)[C@@H]2C)[C@@H]2CC=C[C@@H]21`, the Potency result in test [1], in test [2], in test [3] and in test [4] was “inactive” each time.

In the case of `COC(=O)CCC(=O)OC1(C)C(=O)C2=CN(Cc3ccc(OC)cc3)C(c3ccc(OC)cc3)=CC2=C(Br)C1=O` (stereo not drawn), the Potency result in test [1], in test [2], in test [3] and in test [4] was “inactive” each time.

In the case of `COC(=O)CCC(=O)OC1(C)C(=O)C=C2C=C(C3CC3)N(c3ccccc3)C=C2C1=O` (stereo not drawn), the Potency result in test [1], in test [2] and in test [5] was “inactive” each time.

Take `C[C@@H](c1ccccc1)N1C(=O)[C@@H]2[C@H]3[C@H](O)[C@H](O)CC(=NNC(=O)OCc4ccccc4)[C@@H]3CC[C@H]2C1=O`: the Potency result in test [1], in test [2], in test [3] and in test [4] was “inactive” each time.
